The source of these data is PubChem BioAssay.

Test [1] relates to PRMT1 (protein arginine N-methyltransferase 1). Description: small molecules binding arginine methyltransferase PRMT1 – biochemical, small-molecule microarray, 635 nm fluorescence, primary screen (AID 1088).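 Note: binding of Prmt1 protein to compounds spotted on small-molecule microarray slides.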 The note with it: higher = more signal.
Test [2] is described as follows: growth effects on S. cerevisiae YJM789 – YJM789 clinical isolate, OD600, 24 h, basal, primary screen (AID 1089).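 Note: growth of clinical yeast isolate S. cerevisiae YJM 789 seeded 1000 cells per well; test concentration not given here.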 The note with it: higher = more signal, called active from +8 up or from −8 down.
Test [3] in a line: S. pombe growth modifiers, basal conditions – strain 972, OD600, 24 h, no modulator, primary screen (AID 1090).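 Note: basal condition with compound alone and no growth modifier present; test concentration not given here.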 The note with it: S. pombe 972 growth, higher = more signal, called active from +8 up or from −8 down.
The nature of test [4]: budding yeast growth modifiers under rapamycin – strain BY4716, OD600, 96 h, primary screen (AID 1091). Note: test concentration not given here. The note with it: S. cerevisiae BY4716 + rapamycin, higher = more signal, called active from +8 up or from −8 down.
The target in test [5] is Torsin-1A-interacting protein 2 (Homo sapiens) (UniProt Q8NFQ8). In words: small molecules binding lysate-expressed LULL1 – cell lysate, human LULL1 lysate, 635/667 nm fluorescence, primary screen (AID 1092).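 Note: probe is lysate of COS7 cells overexpressing human LULL1; score merges per-feature 667 nm fluorescence with signal-to-noise.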 To be noted: small-molecule microarray, hLULL1 lysate binding, 635 nm fluorescence; higher = more signal.
Test [6] in a line: optical density change of DRC41 E. coli – strain DRC41, OD650, 24 h, E. coli filamentation project, primary screen (AID 1093).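 Note: MC1000 strain lacking acrAB efflux and sulA so SOS filamentation is blocked; test concentration not given here.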 To be noted: E. coli DRC41 growth, higher = more signal, called active from +8 up or from −8 down.
The nature of test [7]: probe aLefty2 binding to arrayed compounds – biochemical, biotinylated probe, 635/667 nm fluorescence, primary screen (AID 1094).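 Note: score merges spot fluorescence near 667 nm with spot signal-to-noise ratio.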 The note with it: small-molecule microarray, higher = more signal.
Test [8] concerns Noggin (protein binding on small-molecule microarray). Description: small molecules binding Noggin protein – biochemical, 635/667 nm fluorescence, primary screen (AID 1095).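 Note: score merges 667 nm feature fluorescence with signal to noise over triplicate slides.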 The note with it: 635 nm fluorescence, higher = more signal.
Test [9] has as its target Neurogenic locus notch homolog protein 3 (Homo sapiens) (UniProt Q9UM47). Description: small molecules binding NOTCH3 protein – biochemical, 635/667 nm fluorescence, primary screen (AID 1096). To be noted: small-molecule microarray, 635 nm fluorescence, higher = more signal.
Test [10] in a line: probe aEGFR binding to arrayed compounds – biochemical, biotinylated probe, 635/667 nm fluorescence, primary screen (AID 1097).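 Note: probe is a biotinylated anti-EGFR antibody binding compounds printed on slides; score combines fluorescence near 667 nm and signal to noise of each spot.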 The note with it: small-molecule microarray, higher = more signal.
Test [11] has as its system Plasmodium falciparum Sir2 (PF13_0152, Sir2A). Description: Plasmodium falciparum Sir2A binding compounds – biochemical, small-molecule microarray, 635 nm fluorescence, primary screen (AID 1098).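 Note: score merges spot fluorescence intensity with its signal-to-noise ratio.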 The note with it: fluorescence 635 nm, higher = more signal.
Test [12] can be described thus: probe aDKK1 binding to arrayed compounds – biochemical, biotinylated probe, 635/667 nm fluorescence, primary screen (AID 1099).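 Note: score merges 667nm spot fluorescence with signal to noise across triplicate slides; reference of the scale not given here.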 To be noted: small-molecule microarray, higher = more signal.
Test [13] in a line: probe aCHRDL2 binding to arrayed compounds – biochemical, biotinylated probe, 635/667 nm fluorescence, primary screen (AID 1100). To be noted: small-molecule microarray, higher = more signal.
Test [14] can be described thus: change in splice reporter luminescence, either direction, cell-based, HEK293, spliceosome inhibition project, primary screen (AID 1101).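 Note: HEK293 cells carrying a splicing-competent luciferase reporter gene; test concentration not given here.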 To be noted: HEK293 splicing luciferase reporter, 24 h, higher = more signal, called active from +8 up or from −8 down. A general note: Reporter assays use an easily measured gene product as a stand-in for the process of interest.
In test [15] the target is Fibroblast growth factor 10 (Homo sapiens) (UniProt O15520). Description: compounds binding fibroblast growth factor 10 – biochemical, small-molecule microarray, 635 nm fluorescence, primary screen (AID 1102). The note with it: FGF10 binding, fluorescence 635 nm, higher = more signal.
Test [16] has as its system glycogen synthase kinase-3 (GSK3A per assay name; protocol says GSK3B). In words: compounds binding glycogen synthase kinase-3 – biochemical, small-molecule microarray, 635 nm fluorescence, GSK3A, primary screen (AID 1103). Note: the record names both GSK3A and GSK3B. The note with it: fluorescence 635 nm, higher = more signal.
In test [17] the target is Epidermal growth factor receptor (Homo sapiens) (UniProt P00533). In words: compounds binding epidermal growth factor receptor – biochemical, small-molecule microarray, 635 nm fluorescence, primary screen (AID 1104).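 Note: score merges 667 nm emission intensity with spot signal to noise over triplicate slides.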 The note with it: EGFR binding, higher = more signal.
Test [18] has as its target Follistatin-related protein 3 (Homo sapiens) (UniProt O95633). Description: compounds binding follistatin-related protein 3 – biochemical, small-molecule microarray, 635 nm fluorescence, primary screen (AID 1105).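 Note: score merges emission near 667 nm and signal to noise per printed spot across three slides.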 The note with it: FSTL3 binding, higher = more signal.
Test [19] deals with Dickkopf-related protein 1 (Homo sapiens) (UniProt O94907). In words: small molecules binding DKK1 protein – biochemical, small-molecule microarray, 635 nm fluorescence scan, primary screen (AID 1106).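 Note: score merges emission near 667 nm with signal to noise over three replicate slides.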 To be noted: higher = more signal.
In test [20] the test system is Inhibin beta A chain (activin A). Description: small molecules binding activin A – biochemical, small-molecule microarray, 635 nm fluorescence scan, primary screen (AID 1107).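 Note: mouse activin A protein probed at 4.33 µg/mL on printed slides; score merges bound-protein fluorescence near 667 nm with spot signal-to-noise.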 To be noted: INHBA, higher = more signal.

The structures appear in SMILES notation. Active and inactive are the calls of the source.

Chain of Dickkopf-related protein 1 (Homo sapiens) (O94907 whole entry, looked up): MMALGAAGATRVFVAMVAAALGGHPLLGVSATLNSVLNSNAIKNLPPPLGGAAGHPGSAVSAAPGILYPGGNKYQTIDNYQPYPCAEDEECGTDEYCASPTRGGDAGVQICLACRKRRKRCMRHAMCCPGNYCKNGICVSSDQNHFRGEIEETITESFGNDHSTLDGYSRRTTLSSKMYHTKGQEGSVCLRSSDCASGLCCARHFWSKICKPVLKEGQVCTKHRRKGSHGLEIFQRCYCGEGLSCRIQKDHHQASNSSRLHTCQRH
Chain of Follistatin-related protein 3 (Homo sapiens) (O95633 whole entry, looked up): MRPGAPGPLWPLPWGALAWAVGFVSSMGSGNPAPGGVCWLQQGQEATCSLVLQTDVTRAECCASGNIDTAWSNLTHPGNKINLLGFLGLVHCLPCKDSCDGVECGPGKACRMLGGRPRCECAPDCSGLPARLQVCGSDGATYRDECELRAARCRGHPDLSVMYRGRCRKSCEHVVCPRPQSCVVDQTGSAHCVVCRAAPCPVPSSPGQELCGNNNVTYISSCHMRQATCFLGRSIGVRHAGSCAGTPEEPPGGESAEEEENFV
Chain of Epidermal growth factor receptor (Homo sapiens) (P00533 whole entry, looked up): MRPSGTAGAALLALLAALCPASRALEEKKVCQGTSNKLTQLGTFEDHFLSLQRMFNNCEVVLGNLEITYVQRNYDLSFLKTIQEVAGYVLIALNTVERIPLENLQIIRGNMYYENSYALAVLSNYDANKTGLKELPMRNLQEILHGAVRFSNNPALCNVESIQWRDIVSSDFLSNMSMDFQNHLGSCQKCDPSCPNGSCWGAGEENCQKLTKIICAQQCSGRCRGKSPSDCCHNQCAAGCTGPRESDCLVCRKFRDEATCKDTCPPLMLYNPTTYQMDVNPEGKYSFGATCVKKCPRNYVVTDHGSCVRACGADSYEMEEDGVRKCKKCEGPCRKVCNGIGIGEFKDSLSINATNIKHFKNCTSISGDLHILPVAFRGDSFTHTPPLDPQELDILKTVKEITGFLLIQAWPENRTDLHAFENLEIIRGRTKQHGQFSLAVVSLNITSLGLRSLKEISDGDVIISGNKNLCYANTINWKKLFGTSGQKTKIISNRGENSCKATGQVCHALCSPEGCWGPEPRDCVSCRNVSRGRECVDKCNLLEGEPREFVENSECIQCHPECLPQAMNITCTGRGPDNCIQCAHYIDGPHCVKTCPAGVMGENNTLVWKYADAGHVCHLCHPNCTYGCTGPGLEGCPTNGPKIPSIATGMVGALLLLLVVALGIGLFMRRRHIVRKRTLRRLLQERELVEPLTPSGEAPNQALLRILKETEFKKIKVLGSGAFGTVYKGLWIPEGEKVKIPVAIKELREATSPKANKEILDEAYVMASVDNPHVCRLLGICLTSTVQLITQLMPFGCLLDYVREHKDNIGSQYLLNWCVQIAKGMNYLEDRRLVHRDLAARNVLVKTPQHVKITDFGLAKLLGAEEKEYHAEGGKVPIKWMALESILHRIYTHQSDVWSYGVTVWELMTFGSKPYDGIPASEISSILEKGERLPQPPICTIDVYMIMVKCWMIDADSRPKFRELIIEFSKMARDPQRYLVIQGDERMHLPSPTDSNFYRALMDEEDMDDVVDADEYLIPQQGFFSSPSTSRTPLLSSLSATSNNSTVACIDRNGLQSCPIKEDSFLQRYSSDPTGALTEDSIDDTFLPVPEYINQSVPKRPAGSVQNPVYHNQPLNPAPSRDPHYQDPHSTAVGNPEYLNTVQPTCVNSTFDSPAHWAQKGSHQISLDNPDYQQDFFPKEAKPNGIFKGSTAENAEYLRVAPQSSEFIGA
Chain of Fibroblast growth factor 10 (Homo sapiens) (O15520 whole entry, looked up): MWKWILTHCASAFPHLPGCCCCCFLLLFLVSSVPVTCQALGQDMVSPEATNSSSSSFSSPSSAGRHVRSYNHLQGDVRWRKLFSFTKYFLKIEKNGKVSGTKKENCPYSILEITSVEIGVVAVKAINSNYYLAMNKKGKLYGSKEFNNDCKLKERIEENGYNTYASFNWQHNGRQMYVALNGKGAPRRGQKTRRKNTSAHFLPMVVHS
Chain of Neurogenic locus notch homolog protein 3 (Homo sapiens) (Q9UM47 whole entry, looked up): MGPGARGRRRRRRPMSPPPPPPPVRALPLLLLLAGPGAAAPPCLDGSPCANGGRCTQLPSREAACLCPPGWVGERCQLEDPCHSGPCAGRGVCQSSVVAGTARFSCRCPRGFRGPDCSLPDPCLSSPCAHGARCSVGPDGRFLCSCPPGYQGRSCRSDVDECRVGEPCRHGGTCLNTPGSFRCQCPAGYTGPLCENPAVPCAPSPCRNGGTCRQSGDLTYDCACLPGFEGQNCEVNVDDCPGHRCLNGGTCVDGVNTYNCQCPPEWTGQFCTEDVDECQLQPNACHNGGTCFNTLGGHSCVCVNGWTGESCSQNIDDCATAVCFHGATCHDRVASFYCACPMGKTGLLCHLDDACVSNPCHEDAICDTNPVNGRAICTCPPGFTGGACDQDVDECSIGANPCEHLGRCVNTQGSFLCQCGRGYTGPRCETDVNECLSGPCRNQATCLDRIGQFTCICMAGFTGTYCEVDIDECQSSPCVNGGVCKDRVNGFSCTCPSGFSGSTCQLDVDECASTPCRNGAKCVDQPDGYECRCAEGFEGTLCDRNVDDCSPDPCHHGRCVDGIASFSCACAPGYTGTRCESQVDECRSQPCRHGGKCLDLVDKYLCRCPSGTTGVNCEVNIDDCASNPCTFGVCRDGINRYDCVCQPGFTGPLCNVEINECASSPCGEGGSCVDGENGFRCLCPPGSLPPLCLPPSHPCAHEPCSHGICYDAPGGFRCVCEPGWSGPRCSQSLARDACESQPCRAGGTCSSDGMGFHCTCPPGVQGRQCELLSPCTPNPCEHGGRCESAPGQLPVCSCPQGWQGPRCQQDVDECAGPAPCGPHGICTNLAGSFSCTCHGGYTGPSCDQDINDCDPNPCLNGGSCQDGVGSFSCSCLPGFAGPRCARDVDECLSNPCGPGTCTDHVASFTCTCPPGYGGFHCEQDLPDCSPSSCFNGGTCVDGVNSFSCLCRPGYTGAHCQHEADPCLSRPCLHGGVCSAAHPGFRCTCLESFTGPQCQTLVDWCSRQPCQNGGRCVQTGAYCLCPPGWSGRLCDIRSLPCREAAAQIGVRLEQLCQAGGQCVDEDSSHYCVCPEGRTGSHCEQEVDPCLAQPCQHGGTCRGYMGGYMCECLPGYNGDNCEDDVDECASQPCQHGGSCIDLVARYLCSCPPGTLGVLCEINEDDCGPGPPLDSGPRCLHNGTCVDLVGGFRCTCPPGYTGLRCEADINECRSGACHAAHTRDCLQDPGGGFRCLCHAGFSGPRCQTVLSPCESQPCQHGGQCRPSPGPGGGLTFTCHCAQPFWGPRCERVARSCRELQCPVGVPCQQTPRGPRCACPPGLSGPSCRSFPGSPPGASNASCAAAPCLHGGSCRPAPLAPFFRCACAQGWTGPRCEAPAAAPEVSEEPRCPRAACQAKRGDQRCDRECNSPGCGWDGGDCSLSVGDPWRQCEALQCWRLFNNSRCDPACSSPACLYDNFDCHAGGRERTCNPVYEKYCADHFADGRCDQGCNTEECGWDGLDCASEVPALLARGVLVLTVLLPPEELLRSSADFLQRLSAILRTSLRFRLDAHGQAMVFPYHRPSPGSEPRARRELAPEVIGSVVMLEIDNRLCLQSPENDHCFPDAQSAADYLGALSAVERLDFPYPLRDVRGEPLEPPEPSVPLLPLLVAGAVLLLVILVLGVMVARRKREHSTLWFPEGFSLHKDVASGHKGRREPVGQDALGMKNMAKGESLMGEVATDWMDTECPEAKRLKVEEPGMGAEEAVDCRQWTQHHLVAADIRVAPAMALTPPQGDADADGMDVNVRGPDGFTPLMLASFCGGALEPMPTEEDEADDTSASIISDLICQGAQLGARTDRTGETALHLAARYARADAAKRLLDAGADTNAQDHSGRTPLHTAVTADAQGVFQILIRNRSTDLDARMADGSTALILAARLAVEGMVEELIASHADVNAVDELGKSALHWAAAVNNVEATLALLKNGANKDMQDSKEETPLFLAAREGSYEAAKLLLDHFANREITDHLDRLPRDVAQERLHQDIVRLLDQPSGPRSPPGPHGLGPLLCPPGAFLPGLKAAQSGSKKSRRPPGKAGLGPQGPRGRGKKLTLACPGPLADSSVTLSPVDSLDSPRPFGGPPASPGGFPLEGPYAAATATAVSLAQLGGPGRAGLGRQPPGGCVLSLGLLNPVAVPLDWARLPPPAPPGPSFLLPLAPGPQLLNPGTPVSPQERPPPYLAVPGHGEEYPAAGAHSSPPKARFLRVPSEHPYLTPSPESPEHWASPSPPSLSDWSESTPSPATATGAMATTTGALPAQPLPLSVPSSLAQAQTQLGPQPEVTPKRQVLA
Chain of Torsin-1A-interacting protein 2 (Homo sapiens) (Q8NFQ8 whole entry, looked up): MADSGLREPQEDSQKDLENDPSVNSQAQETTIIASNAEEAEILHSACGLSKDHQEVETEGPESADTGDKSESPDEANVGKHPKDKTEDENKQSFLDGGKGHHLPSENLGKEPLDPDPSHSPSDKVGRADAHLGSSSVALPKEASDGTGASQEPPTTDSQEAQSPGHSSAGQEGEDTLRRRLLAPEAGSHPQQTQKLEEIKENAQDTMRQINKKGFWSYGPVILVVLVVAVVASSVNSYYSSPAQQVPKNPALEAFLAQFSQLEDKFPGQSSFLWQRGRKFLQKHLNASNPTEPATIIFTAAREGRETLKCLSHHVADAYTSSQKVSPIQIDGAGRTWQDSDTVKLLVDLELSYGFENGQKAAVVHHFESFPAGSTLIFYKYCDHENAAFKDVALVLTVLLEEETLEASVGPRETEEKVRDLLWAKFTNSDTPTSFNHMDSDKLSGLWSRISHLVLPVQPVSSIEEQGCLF

As for `COc1cc(O)c(C(=O)C=Cc2ccc3c(c2)OCO3)c(OC)c1`, the composite z-score is -0.825 in test [1]; -0.862 in [5]; -0.127 in [7]; 0.257 in test [8]; 0.124 in test [9]; -0.113 in test [10]. The composite z-score in test [11] is 0.188; in test [12] it was -0.323; in test [13], -0.379; in [15], 0.772; in [16], -0.729; in test [17] it was -0.229. Further, the composite z-score was -0.0642 in [18], 0.115 in test [19] and 0.551 in test [20]. The z-score in [2] was 1.11 (inactive); in test [3], 0.561 (inactive); in [4], 2.26 (inactive); in test [6], 0.75 (inactive); in test [14], -0.00405 (inactive).
Consider `O=C1[C@H]2[C@H]3[C@H](O)[C@H](O)CC(=NOC[C@@H](O)COCc4ccco4)[C@H]3CC[C@H]2C(=O)N1Cc1ccccc1`, for which the composite z-score in test [1] was 0.411; in test [5], -1.71; in [7], -0.148; in test [8], 0.594; in [9], -0.309; in [10], -0.0973. Besides, the composite z-score in [11] was 0.467; in [12] it was -0.49; in test [13], -0.964; in test [15] it was 0.378; in [16], 0.0077; in test [17], 0.522. In addition, the composite z-score amounted to 0.404 in test [18], 0.901 in test [19] and 0.764 in test [20]. Besides, the z-score is -1.14 (inactive) in [2]; -1.05 (inactive) in test [3]; -1.11 (inactive) in test [4]; -0.518 (inactive) in test [6]; -0.907 (inactive) in test [14].
Take `COc1ccc(O[C@H]2C=C[C@@H](c3ccccc3)O[C@@H]2CON=C(C)CCN2CCc3nc(-c4ccccc4)c(-c4ccccc4)cc3C2)cc1`: the composite z-score is 0.307 in test [1]; 0.607 in test [5]; -0.148 in test [7]; 0.111 in test [8]; -0.183 in test [9]; -0.133 in test [10]. Also, the composite z-score is 0.51 in test [11]; -0.259 in test [12]; -0.0652 in [13]; -0.156 in test [15]; -0.796 in test [16]; -0.538 in test [17]. Further, the composite z-score in test [18] came out at 0.0193; in test [19] it was 0.162; in test [20], 0.829. The z-score in [2] was 0.549 (inactive); in test [3], -0.513 (inactive); in test [4], -2.92 (inactive); in test [6], 0.669 (inactive); in test [14], -0.365 (inactive).
As to `CC(=O)O[C@H]1C2=CO[C@H](C)[C@H]3[C@H]4C5=C([C@H](O)[C@H]6O[C@H]6C5=O)[C@H](OC4C)[C@@]23C(=O)[C@@H]2O[C@@H]21` (stereo not given in full), the composite z-score in [1] was 0.593; in test [5], 0.946; in test [7], -0.299; in [8], 0.433; in [9], 0.392; in [10], -0.0047. The composite z-score in [11] was 1.74; in test [12], -0.238; in [13] it was -0.647; in test [15], 0.916; in test [16], -0.0987; in [17], -0.121. For the same molecule, the composite z-score is 0.0068 in [18], 0.538 in test [19] and 0.528 in test [20]. In addition, the z-score in test [2] was 0.116 (inactive); in test [3], 0.197 (inactive); in test [4], 0.0253 (inactive); in test [6], -0.681 (inactive); in test [14], -4.6 (inactive).
On to `Cc1ccc(S(=O)(=O)n2c3ccccc3c3nnc(C(=O)c4ccccc4)nc32)cc1`, for which the composite z-score in [1] is -0.875; in test [5] it was -0.0929; in [7] it was -0.122; in test [8], 0.0828; in test [9], -0.467; in test [10] it was 0.0099. The composite z-score in test [11] is -0.0568; in test [12], -0.153; in test [13], -0.22; in [15], 0.328; in test [16], 0.0643; in [17] it was 0.494. Further, the composite z-score came out at 0.511 in [18], 0.563 in test [19] and 0.546 in test [20]. Moreover, the z-score is -0.232 (inactive) in test [2]; -0.683 (inactive) in [3]; 0.881 (inactive) in test [4]; 0.878 (inactive) in [6]; -1.04 (inactive) in [14].
